Compound activity from PubChem.
RORg inh: ROR gamma (mouse) transcription inhibition. P51450. 5.4% of 310,000 active. Potency, µM (titrated, usually from 53.6 µM), without a hit: top-dose activity change, negative = inhibition, hits mostly inhibitors. AID 2551. Drosophila S2 Gal4-RORgamma UAS-luciferase reporter, 20 h; note: nearly all actives have a fitted effect of over 60% in size
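Read-out: Photinus luciferase luminescence; inhibitors lower reporter signal. Insect Schneider cells with Gal4-ROR gamma fusion under metallothionein promoter, UAS reporter; 700 uM final copper sulfate induction, 20 hr, ambient temperature.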
PLK1 PBD block: PLK1 (human) polo-box domain binding inhibition. P53350. Plk1 PBD binding of FITC phosphopeptide, fluorescence polarization. Potency, µM, without a hit: max response, negative = inhibition, hits mostly inhibitors. 2.8% of 360,000 active. AID 720504; note: series mostly up to about 57 µM; nearly all actives have a fitted effect of over 65% in size
Target sequence (P53350 whole entry, looked up, the tested form may be a part): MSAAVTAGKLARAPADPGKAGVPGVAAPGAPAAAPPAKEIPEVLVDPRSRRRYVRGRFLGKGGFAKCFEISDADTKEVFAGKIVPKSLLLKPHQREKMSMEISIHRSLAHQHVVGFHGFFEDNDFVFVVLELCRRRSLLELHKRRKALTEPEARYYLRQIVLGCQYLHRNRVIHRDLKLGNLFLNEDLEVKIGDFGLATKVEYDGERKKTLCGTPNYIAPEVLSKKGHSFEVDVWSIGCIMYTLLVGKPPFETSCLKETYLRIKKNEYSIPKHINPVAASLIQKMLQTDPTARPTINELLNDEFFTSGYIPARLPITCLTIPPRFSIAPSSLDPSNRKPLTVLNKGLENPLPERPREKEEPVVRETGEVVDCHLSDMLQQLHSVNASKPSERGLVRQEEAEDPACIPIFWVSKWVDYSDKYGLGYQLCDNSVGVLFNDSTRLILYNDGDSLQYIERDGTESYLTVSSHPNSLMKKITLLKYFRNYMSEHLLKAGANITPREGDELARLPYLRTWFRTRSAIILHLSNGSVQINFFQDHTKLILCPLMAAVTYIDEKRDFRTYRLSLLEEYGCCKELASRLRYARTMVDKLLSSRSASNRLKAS
VP16 counter: inhibits Gal4-VP16 luciferase reporter, ROR gamma counter-screen | 3.5% of 310,000 active | Potency, µM (top dose mostly 53.6 µM), for inactives: top-dose activity, negative = inhibition, usual class: inhibitors | AID 2546 | Drosophila S2 Gal4-VP16 UAS-luciferase, luminescence, 20 h;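 note: Gal4-VP16 expression switched on by copper sulfate through the metallothionein promoter; nearly all actives have a fitted effect of over 50% in size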
Sfp inh: Sfp phosphopantetheinyl transferase inhibition. Biochemical Sfp PPTase activity, qHTS. Potency, µM, inactives show largest response in the series, negative = inhibition, actives largely listed as inhibitors. 3.5% of 310,000 active. AID 1490;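 note: the enzyme is Sfp with the accession as filed and its product quenches rhodamine fluorescence; 0% = enzyme reaction without inhibitor and -100% = no enzyme wells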
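With Hepes-Na pH 7.6 buffer containing 10 mM MgCl2, Sfp (15 nM) modified BHQ-2-YbbR (12.5 uM) using rhodamine-CoA (5 uM). Two reads 30 minutes apart at 525/598 nm yielded each well's rate.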
ALDH1A1 block: ALDH1A1 (human) enzyme inhibition; P00352; Purified ALDH1A1, NADH fluorescence, propionaldehyde substrate; Potency, µM (doses to about 75.3 µM), without a hit: at the top dose activity, negative = inhibition, actives largely listed as inhibitors; 7.3% of 220,000 active; AID 1030; active = well fitted inhibition curve with a large enough effect, not every such curve was filed as active; inconclusive = small, poorly fitted or top-dose-only effect, or another doubt; inactive = no such curve, though single readings can be large or run the other way;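 note: plate controls were no enzyme wells and a reference inhibitor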
* = called active by the depositor; ? = inconclusive; . = no result given; [ ] = another dose, or the depositor's remark. The list is not random: actives were taken first. Their share in the collection is about 12%. Unless noted, calls come from the whole dose curve; as a rule, active = well fitted curve in the direction sought with a large enough effect; inconclusive = small, poorly fitted or top-dose-only effect, or another doubt; inactive = no such curve, though single readings can be large; an effect the other way counts as inactive or inconclusive. Unless noted, % is set by controls: 0 for no effect and ±100 for the full control effect; potency is the fitted concentration of half-maximal effect.

SMILES | RORg inh | PLK1 PBD block | VP16 counter | Sfp inh | ALDH1A1 block
COc1cccc(-c2csc(N3CCN(C(=S)Nc4cccc(Cl)c4)CC3)n2)c1 | 2.8µM* | -1% | 18µM* | 22% | ?
CCc1cc(-c2n[nH]c(=S)n2N)n(C)n1 | ? | -5% | -10% | 40µM* | 7%
CC#CCN1c2ccccc2[C@]23C[C@@H](C(=O)OC)N(C(=O)COCc4ccccc4)C2=NC(C(=O)OC)=C(C(=O)OC)[C@H]13 | . | . | . | 12% | 10%[13.5 µM]
Cc1nc2ncnn2c(C)c1CCC(=O)N1CCc2ccccc2C1 | 2% | -2% | -2% | 17% | 2.2µM*
Cc1ccc(S(=O)(=O)NCCSc2ncccn2)cc1 | -18% | -12% | 2% | -4% | 14%
CCOC(=O)C1=C(O)/C(=C/c2cn(CC(=O)N3CCCC3)c3ccccc23)SC1=Nc1ccccc1 | ? | 11% | -9% | 32µM* | 3%
COc1ccccc1N=Nc1ccc(O)c2ncccc12 | 2.8µM* | -19% | 3.2µM* | 1% | .
CC1OC(CCc2cccc(Cl)c2)Cc2[nH][nH]c(=O)c21 (configuration not stated) | . | -4% | . | . | .
COc1ccc(/C=C2/C(=O)N(c3ccccc3)N=C2C)cc1Br | 19% | 2.1µM* | -3% | 50µM* | .
CCC(=O)N(CCC(Cc1ccccc1)c1ccco1)Cc1ccco1 (configuration not stated) | 12% | -1% | 4% | -26% | 14µM*
CC(C)(C)OC(=O)NCCCCCNC(=O)c1[nH]cnc1C(=O)N[C@@H](Cc1ccccc1)C(=O)OC(C)(C)C | . | -12% | . | . | .
COc1ccc(-n2c(N)c(C(=O)NCc3ccco3)c3nc4ccccc4nc32)cc1 | -21% | -2% | -16% | 25µM* | ?
Cn1c(=O)c2cccnc2c(=O)n1C | . | 5% | . | . | .
CN1OC[C@@H]2CN(S(=O)(=O)c3cc(Cl)cc(Cl)c3)[C@H](c3ccc(-c4ccc(C#N)cc4)cc3)C[C@@H]21 | . | -6% | . | . | .
O=C(N/N=C/c1cccnc1)c1cccs1 | -4% | -5% | 1% | -13% | .
CCC1(C)Cc2nc(Cl)c(C#N)cc2CO1 (configuration not stated) | 4% | 0% | -4% | 23% | .
O=C(CCC(=O)Nc1ccccc1Cl)NNC(=S)Nc1ccccc1C(F)(F)F | 7.9µM* | -2% | ? | 9% | .
CC(=O)Nc1ccc(S(=O)(=O)Nc2nc3ccccc3nc2N2CCCC2)cc1 | 6%[0.365 µM] | -6% | . | 18% | 11µM*
CCN1/C(=C2\C(=O)N(C)C(=S)N2c2ccccc2)C=Cc2ccccc21 | -36% | -20% | -22% | 89µM* | .
COc1cccc(C(=O)CN2CCN(S(=O)(=O)c3ccc(Br)cc3)CC2)c1 | -38% | -22% | -17% | -2% | 11µM*
NC(=O)c1nsc(C(=O)N(Cc2cccnc2)C(C(=O)NCc2ccc(F)cc2)c2ccc(O)cc2)c1N (configuration not stated) | 3% | 1% | -6% | 0% | .
C[C@H](NC(=O)c1nc[nH]c1C(=O)N1CCN(c2ccccc2)CC1)C(=O)OCc1ccccc1 | ? | -12% | -15% | 1% | .
CCOC(=O)c1c(NC(=O)C2C3CCC(O3)C2C(=O)O)sc2c1CCC(CC)C2 (configuration not stated) | 10% | ? | -9%[10 µM] | 3% | -10%
CCc1ccc(NC(=S)N2CCN(c3cccc(C(F)(F)F)c3)CC2)cc1 | 13µM* | -6% | 35µM* | 8% | 8%
Cc1ccc(CNC(=O)CNC(=S)N(Cc2ccccc2)Cc2cccnc2)cc1 | 44% | -18% | -5% | 12% | ?
SMILES | RORg inh | PLK1 PBD block | VP16 counter | Sfp inh | ALDH1A1 block
COc1ccc(COC(=O)N/N=C2/C[C@@H](O)[C@@H](O)[C@@H]3[C@@H]4C(=O)N(c5cccc(Oc6ccccc6)c5)C(=O)[C@H]4CC[C@H]23)cc1 | 13%[10 µM] | . | 6%[10 µM] | -5% | -7%[13.5 µM]
O=C(CN1CCOCC1)Nc1nc2ccc(Br)cc2s1 | 26% | 0% | 8% | -4% | 13µM*
S=c1nc(-c2ccccc2)n(Cc2ccco2)c2c1CCCC2 | 18µM* | . | ? | -21% | 10µM*
c1cc(CNCCCN2CCOCC2)ccn1 | 11% | -8% | -13% | 7% | 2%
CC1CCCCC1NC(=S)Nc1ccc(SC(F)F)cc1 (configuration not stated) | 6.3µM* | -1% | 11µM* | -3% | -4%
CCCCN(CCCC)Cc1cc(=O)oc2ccccc12 | . | -4% | . | . | .
FC(F)(F)c1cc(Cl)c2nc(-c3ccccc3)c(Cc3cccc(Cl)c3)n2c1 | . | 5% | . | . | .
COCCN1C[C@@H](CO)O[C@@H](n2cnc3c(NCc4ccco4)ncnc32)C1 | . | -6% | . | . | .
O=C(c1ccc(Cl)cc1)[C@@H]1[C@@H]2C(=O)N(c3cccc4ccccc34)C(=O)[C@@H]2C2c3ccccc3C=NN21 (some centres not stated) | 3% | 24µM* | -4% | -11% | ?
CS(=O)c1ccccc1-c1nc(-c2cccc(Cl)c2)no1 (configuration not stated) | -17% | 27µM* | -2% | -3% | -2%
CC(C)(C)n1nnnc1C(c1ccncc1)N1CCN(c2ccc(O)cc2)CC1 (configuration not stated) | -17% | 0% | -6% | 16µM* | ?
CCOC(=O)CSc1nnc(-c2ccccc2NC(=O)c2ccccc2)o1 | -10% | 1% | -7% | -2% | ?
O=C1NC2(CCCCC2)C(=O)N1/N=C/c1ccccc1Br | 21% | -4% | 9% | 12% | 4.5µM*
COc1cc(OC)c(OC)cc1CN(C)CCc1ccccn1 | -15% | -11% | 5% | ? | ?
Cc1cc(C)c2[nH]c(O)c(N=NC(=S)NCC3CCCO3)c2c1 (configuration not stated) | 5µM* | -4% | 7.1µM* | ? | 0.079µM*
CN1CCN(C(=O)c2ccc(-c3cnc4cccnn34)cc2)CC1 | . | -11% | . | . | .
Cc1noc(C)c1C(=O)N1CCCc2ccccc21 | -15% | -5% | 0% | 9% | 25µM*
Cc1ccc(Nc2c([N+](=O)[O-])c(=O)n(C)c3ccccc23)cc1C | 7% | -4% | -7% | -29% | 8.9µM*
Cc1ccc(CN(Cc2ccco2)C(=S)NCC(=O)NCc2cccnc2)cc1 | 0% | ? | 5% | 22µM* | ?
C#CCCCO/N=C1/C[C@@H](O)[C@@H](O)[C@@H]2[C@@H]3C(=O)N(C4CCCCC4)C(=O)[C@H]3CC[C@@H]12 | 14%[10 µM] | . | 5%[10 µM] | 11% | 3%[13.5 µM]
COc1ccc([C@H]2C[C@@H](n3cc(COC(=O)c4ccccc4)nn3)[C@H](O)CN2Cc2cccs2)cc1 | . | 4% | . | . | .
Cc1ccc(S(=O)(=O)N2CCN(C(=O)c3c(-c4ccccc4)noc3C)CC2)cc1C | -5% | -6% | 1% | 12% | .
Cc1nonc1NC(=O)CSc1nnc(-c2ccoc2C)n1-c1cccc(Cl)c1 | 27% | -4% | 9% | 4% | 10µM*
C=CCn1c(SCCN2C(=O)c3ccccc3C2=O)nc2scc(-c3ccccc3)c2c1=O | 2% | 5% | -4% | -12% | 4%
CCOC(=O)c1ccc(N=c2sc(C(=O)OC)cc(=O)n2CCCN2CCOCC2)cc1 | ? | -9% | -21% | -14% | -1%
COc1cc2[nH]c(=S)n(C3CCN(Cc4ccccc4)CC3)c(=O)c2cc1OC | ? | -2% | ? | -5% | 11%
O=C(Nc1nc2ccccc2s1)c1ccc(N2CCCCC2)c([N+](=O)[O-])c1 | 10µM* | -5% | ? | -27% | 11µM*
